High-throughput results (PubChem)
This is a sample that favours compounds with a hit; in the whole collection about 21% have one here.
Cycloheximide cs – affects cycloheximide protein synthesis inhibition readout, counter-screen | 300,000 compounds, 12% hits | AID 2314 | cell reporter, cycloheximide protein synthesis inhibition counterscreen | max response, %; in the data active = max response mostly above about 13%, no sharp cut-off; inactive = mostly below about 14%; note: read at 38.3 µM for the half of the compounds with a filed dose
Pf growth 48h – P. falciparum growth inhibition at 48 hours (one generation); Potency, µM (titrated, usually from 28.7 µM), actives largely listed as inhibitors; P. falciparum luciferase growth in erythrocytes, 48 h; 310,000 compounds, 5.9% hits
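Firefly luciferase activity from engineered P. falciparum reports growth; inhibitors lower the luminescent signal. Cultures contained 2% hematocrit erythrocytes at 0.1% final parasitemia.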
AMA1-RON2 inh – disrupts binding of P. falciparum AMA1 to RON2 | AlphaScreen AMA1-biotinylated RON2 peptide binding | Potency, µM (top dose mostly 58.2 µM), most hits filed as inhibitors | 360,000 compounds, 0.2% hits; note: nearly all actives have a fitted effect of over 45% in size
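AMA1 (3D7) with his tag at 25 nM final met compounds first, then biotinylated RON2 peptide at 25 nM; detection used donor plus acceptor beads, 10 µg/mL apiece, read by AlphaScreen after 30 min at room temperature.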
Pf growth 96h – inhibits malaria parasite growth, 96 h; P. falciparum luciferase reporter growth, 96 h; Potency, µM (titrated, usually from 28.7 µM), most hits filed as inhibitors; 320,000 compounds, 6.9% hits; AID 504834
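Two-generation exposure (96 h) targets delayed-death phenotype. Reporter parasites carrying integrated firefly luciferase, in red cells at 2% hematocrit and 0.05% parasitemia final, kept at 37 C, 5% CO2; luminescence loss indicates inhibition.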
HCV inh – HCV inhibition; Potency, µM (top dose mostly 41.8 µM), hits mostly inhibitors; 340,000 compounds, 3.4% hits; AID 651820; Huh7.5.1 HCVcc-Cre infection, luciferase reporter, 44 h
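Infectious HCVcc-Cre (~0.5 moi) was added to cells just after compound, with cells seeded 4 h earlier at 1,000 per well. Luciferase activity after 44 h culture reported infection; substrate was incubated 15 min at room temperature before reading.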
Shiga inhibitor – inhibitors of Shiga toxin in Vero cells; Vero cells, Shiga toxin protein synthesis inhibition reporter; inhibition, % at 38.7 µM; 290,000 compounds, 9.2% hits; AID 2315; in the data active = inhibition mostly above about 28%, no sharp cut-off; inactive = mostly below about 43%
Of the large screens only hits and unclear results are named; the others gave an inactive call. Unless noted, calls come from the whole dose curve; as a rule, active = well fitted curve in the direction sought with a large enough effect; inconclusive = small, poorly fitted or top-dose-only effect, or another doubt; inactive = no such curve, though single readings can be large; an effect the other way counts as inactive or inconclusive.

Cc1nn(-c2ccccc2)c(Cl)c1CN(C(=O)CCl)c1ccc(Cl)cc1	Pf growth 96h inconclusive, HCV inh 10µM
NC(=O)CC(NC(=O)c1ccc(Br)cc1)c1ccc(NC2CCCCCCC2)c([N+](=O)[O-])c1 (centres undefined)	none
CCOc1ccc(CN(CCO)CCO)cc1C(=O)OC	Pf growth 96h 2.08µM
CN(Cc1cnn(C)c1)Cc1nc(-c2ccc(Cl)cc2)no1	Cycloheximide cs 16, Pf growth 96h 9.3µM
CS(=O)c1ccccc1-c1nc(-c2cccc(Cl)c2)no1 (centres undefined)	Cycloheximide cs 53, HCV inh inconclusive
COc1cccc(C(NC(C)=O)c2nc(-c3csc4ccccc34)cs2)c1 (centres undefined)	none (no result: Cycloheximide cs, Pf growth 48h, Pf growth 96h, HCV inh, Shiga inhibitor)
O=C1NCCOC(=O)[C@@H](Cc2ccc(F)cc2)C/C=C\C[C@@H]1CC(=O)N(CCO)Cc1ccccc1	HCV inh inconclusive (no result: Cycloheximide cs, Pf growth 48h, Pf growth 96h, Shiga inhibitor)
CCOC(=O)COc1ccccc1C(=O)c1cnn(-c2ccccc2)c1	Cycloheximide cs 59, Shiga inhibitor 111 (no result: Pf growth 48h)
COC(=O)c1c(C)n(-c2ccccc2)c2ccc(O)cc12	Pf growth 48h inconclusive, HCV inh inconclusive (no result: Pf growth 96h)
CCC(C)C(N)C(=O)O (centres undefined)	none (no result: Cycloheximide cs, AMA1-RON2 inh, HCV inh, Shiga inhibitor)
Cc1cccc(NC(=O)c2cnc3scc(C)n3c2=O)c1	Cycloheximide cs 19.3, Shiga inhibitor 26.2
COC(=O)C[C@H]1CC[C@H](NC(=O)c2cccc(F)c2)[C@@H](CO)O1	none (no result: Cycloheximide cs, Pf growth 48h, Pf growth 96h, HCV inh, Shiga inhibitor)
Cc1ccccc1CN(C)C(=O)c1ccc2ccccc2n1	none
COc1cccc(CNC(=O)[C@@H]2CCCN2C(=O)[C@H]2CCCCN2C(=O)c2ccc(Cl)cc2)c1	none (no result: Cycloheximide cs, Pf growth 48h, Pf growth 96h, HCV inh, Shiga inhibitor)
O=C(Nc1ccccc1)N1CCCC2CCCCC21 (centres undefined)	Cycloheximide cs 45, Shiga inhibitor 94 (no result: Pf growth 96h)
O=[N+]([O-])c1ccccc1NCCOc1ccccc1	Cycloheximide cs 73, AMA1-RON2 inh inconclusive, Shiga inhibitor 72
Cc1ccc(NC(=O)Nc2ccc(F)cc2F)c(OC(F)F)c1	none
Cc1cc(C)cc(Nc2ncc3c(n2)CC(c2ccco2)CC3=O)c1 (centres undefined)	none
CCCn1nc(C(=O)NNC(=O)c2cccc(C)c2)c2ccccc2c1=O	none (no result: Cycloheximide cs, Pf growth 48h, Pf growth 96h, Shiga inhibitor)
COc1ccc(Cl)cc1NC(=O)CSc1nc2ccsc2c(=O)n1CC1CCC(C(=O)O)CC1 (centres undefined)	Pf growth 48h inconclusive
NC(=O)NS(=O)(=O)c1ccc(N)cc1	none (no result: Cycloheximide cs, AMA1-RON2 inh, HCV inh, Shiga inhibitor)
O=C(NC(=S)N1CCOCC1)c1cc2ccccc2o1	Cycloheximide cs 12, Shiga inhibitor 70
O=C(CSc1nc2cc(S(=O)(=O)N3CCOCC3)ccc2o1)NC1CCCc2ccccc21 (centres undefined)	Pf growth 48h 9.3µM, Pf growth 96h inconclusive, HCV inh inconclusive
CC1CCCCN1CC(O)COCCC12CC3CC(CC(C3)C1)C2 (centres undefined)	Pf growth 48h inconclusive, Pf growth 96h 8.3µM, HCV inh inconclusive
Fc1ccc2c(c1)/C(=N/Nc1ccccn1)CCS2	Cycloheximide cs 30, Pf growth 48h inconclusive, HCV inh inconclusive, Shiga inhibitor 58
Cc1ccc(NCc2cccnc2)cc1	none (no result: Pf growth 48h)
Cc1cc(C)n(CC(O)COc2ccc3ccccc3c2)n1 (centres undefined)	Cycloheximide cs 26, Shiga inhibitor 46
C/C(=N/NC(=O)c1cccc(N2CCCC2=O)c1)c1ccncc1	Cycloheximide cs 47.9, Shiga inhibitor 55.1
Cc1ccc(-n2c(C)cc(C(=O)OCC(=O)N(C)C3CCS(=O)(=O)C3)c2C)cc1 (centres undefined)	Pf growth 48h 1.7µM
CC(C)CCNC(=S)Nc1ccc(Br)cc1	Cycloheximide cs 30, Pf growth 48h inconclusive, Shiga inhibitor 48
Cc1ccc(CC(=O)Nc2cccc(C)n2)cc1	Cycloheximide cs 33, Shiga inhibitor 69
O=P(Cc1ccccc1O)(c1ccccc1)c1ccccc1	none
CCN1C(=O)c2ccc(C(=O)Nc3ccc(O)cc3C)cc2C1=O	none
C/C(=N\NC(=O)C(C)Sc1ccccc1)c1ccc([N+](=O)[O-])cc1 (centres undefined)	Pf growth 96h 9.28µM, HCV inh inconclusive
